Bioassay records deposited in PubChem BioAssay by National Center for Advancing Translational Sciences (NCATS).
Most compounds without a hit are left out; they make up all but 1.9% or so of the library.
PKM2 act: activators of human pyruvate kinase M2; P14618; purified PKM2, Kinase-Glo ATP luminescence, activation; response scale: 0% is enzyme alone, no compound; Potency, µM (highest dose often 57.5 µM), without a hit: top-dose activation, actives largely listed as activators; hit rate 0.34% among 260,000; further: potency means the concentration at half of the fitted maximal effect; on the % scale 0 is the no-effect control and ±100 the full control effect; nearly all actives have a fitted effect of over 55% in size
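Purified hPK-M2 (>95% pure) converted ADP (0.1 mM final) to ATP with 0.5 mM PEP in 50 mM imidazole pH7.2, KCl, MgCl2, Tween 20, BSA; 1 h at room temperature. ATP detected by Kinase-Glo luminescence.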
IL-2 act: activators of IL-2; IL-2 activation reporter assay, cell-based qHTS; stimulated with anti-CD3/CD4/CD28 beads; in transgenic mouse T cells; activation, % (series mostly up to about 46 µM); hit rate 0.065% among 360,000; AID 652025; in the data active means activation above about 50%; inconclusive means mostly about 30% to 49%; further: 0% is about no effect
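EGFP and DsRed fluorescence is measured by plate cytometry in unstimulated transgenic mouse T cells exposed to compound for 60 minutes, then stimulated 18 hours at 37 degrees C with anti-CD3/anti-CD4 beads plus anti-CD28.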
Pin1 inhibitor: inhibitors of human Pin1; Q13526; Pin1 FP peptide displacement, HiFluor488, 10 min; Potency, µM (titrated, usually from 115 µM), for the others: at the top dose activity, negative = inhibition, hits mostly inhibitors; hit rate 0.009% among 390,000; active means well fitted inhibition curve with a large enough effect in the polarisation, with a control signal flat, not every such curve was filed as active; inconclusive means small, poorly fitted or top-dose-only effect, or effect the other way, or a change in a side signal; inactive means no such curve, though single readings can be large or run the other way; the % refers to the polarisation; further: potency means the concentration at half of the fitted maximal effect; on the % scale 0 is the no-effect control and ±100 the full control effect
Target sequence (Q13526 whole entry, looked up): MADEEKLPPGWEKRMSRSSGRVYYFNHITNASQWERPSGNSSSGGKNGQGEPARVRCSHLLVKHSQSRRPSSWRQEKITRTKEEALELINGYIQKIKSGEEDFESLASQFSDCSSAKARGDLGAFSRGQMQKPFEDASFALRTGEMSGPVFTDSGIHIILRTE
Integrin act MD: activators of alpha7 integrin expression for muscular dystrophy. alpha7betagal myoblasts, beta-gal FDG fluorescence, 48 h. Potency, µM (highest dose often 38.3 µM), inactives show at the highest dose activation, hits mostly activators. hit rate 0.064% among 350,000;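 further: potency means the concentration at half of the fitted maximal effect; 100% = response of the positive control SU9516; nearly all actives have a fitted effect of over 60% in size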
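Alpha7betagal+/- myoblasts (passage 13) were plated 16-24 hr, then exposed to compounds (1:260 dilution of DMSO stock) for 48 hours at 37C. After MPER lysis, β-galactosidase reporter activity was read as FDG fluorescence (ex 480/em 540) after 30 minutes.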
ClpP mod: qHTS Assay for Activators of ClpP. ATP-dependent Clp protease proteolytic subunit (Bacillus subtilis (strain 168)), P80244. purified B. subtilis ClpP, FRET peptide cleavage, 20 min. Potency, µM (titrated, usually from 57.5 µM), for inactives: at the highest dose activity change, negative = active. hit rate 1.9% among 340,000; active means well fitted falling curve with a large enough effect; inconclusive means small, poorly fitted or top-dose-only effect; inactive means no such curve, though single readings can be large or run the other way; further: potency means the concentration at half of the fitted maximal effect; the source files actives as falling curves though it sought activators and does not explain the sign; nearly all actives have a fitted effect of over 65% in size
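Buffer: 100 mM Tris/HCl pH8, 100 mM KCl, 0.05% low protease BSA, 2.5% glycerol, 0.01% Tween-20. ClpP 10 microg/mL final; 20 min RT; delta FRET normalized to ADEP and DMSO controls.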
USP2a block: blocks human ubiquitin-specific protease USP2a. O75604. USP2 core, Ub-CHOP2 coupled fluorogenic reporter, 485/531. Potency, µM (doses to about 38.3 µM), without a hit: at the top dose activity change, negative = inhibition, actives largely listed as inhibitors. hit rate 0.01% among 330,000. AID 463254;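 further: potency means the concentration at half of the fitted maximal effect; plate controls were DMSO wells for no effect and full inhibition by NEM control for full effect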
Target sequence (O75604 whole entry, looked up): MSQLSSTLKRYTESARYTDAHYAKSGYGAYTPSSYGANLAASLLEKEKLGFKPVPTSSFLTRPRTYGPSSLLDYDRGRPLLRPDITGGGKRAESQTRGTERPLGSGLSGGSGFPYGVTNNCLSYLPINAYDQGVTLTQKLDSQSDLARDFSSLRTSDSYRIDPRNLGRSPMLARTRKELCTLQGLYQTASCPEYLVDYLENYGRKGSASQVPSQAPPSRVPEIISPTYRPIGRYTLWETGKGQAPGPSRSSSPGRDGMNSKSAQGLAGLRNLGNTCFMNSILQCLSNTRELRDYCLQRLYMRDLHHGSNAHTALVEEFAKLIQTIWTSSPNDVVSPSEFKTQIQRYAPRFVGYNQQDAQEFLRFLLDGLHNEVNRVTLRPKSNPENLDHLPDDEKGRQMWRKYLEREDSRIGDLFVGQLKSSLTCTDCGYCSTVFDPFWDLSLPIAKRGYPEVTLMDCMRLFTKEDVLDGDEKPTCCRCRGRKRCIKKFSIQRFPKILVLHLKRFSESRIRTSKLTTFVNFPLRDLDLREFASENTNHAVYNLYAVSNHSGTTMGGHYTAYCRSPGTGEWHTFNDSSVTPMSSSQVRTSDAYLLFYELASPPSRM
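Cell-free coupled assay: 10nM USP2 core preincubated 30min RT with compound in Tris-HCl pH 8.0/CaCl2/CHAPS buffer, then 25nM Ub-CHOP2 and 25nM reporter substrate; fluorescence (Ex 485/Em 531) read after 60min RT, normalized to NEM inhibition, concentration-response curves fitted.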
The depositor's hits bear a star; ? = inconclusive; · = no result shown; [ ] = another dose, or the depositor's remark. Unless noted, the call rests on the fitted dose curve; in most records, active means well fitted curve in the direction sought with a large enough effect; inconclusive means small, poorly fitted or top-dose-only effect, or another doubt; inactive means no such curve, though single readings can be large; an effect the other way counts as inactive or inconclusive.

SMILES	PKM2 act	IL-2 act	Pin1 inhibitor	Integrin act MD	ClpP mod	USP2a block
Cc1ccc(-n2nc(CO)c(C(=O)NCc3ccccn3)n2)cc1C	·	·	-5.0%	·	-4.9%	·
CC(C)Sc1nc(N)c2c3c(sc2n1)CN(C)CC3	-0.9%	-0.9	20.8%	-9.3%	28.2µM*	0.0%
COc1ccc(OC)c(CCNC(=O)c2cc3cccc4c3n2CCS4)c1	·	·	54.9%	·	31.6µM*	·
Nc1cc(-c2ccccc2)ccc1O	-5.7%	-0.3	-1.0%	-37.4%	31.6µM*	-2.7%
Cc1ccnc2ccccc12	·	·	·	·	-2.2%	·
CCOC(=O)COc1c(-c2ccc(OC)cc2)oc2ccccc2c1=O	-6.8%	0.1	?	12.2%	31.6µM*	-5.8%
Clc1ccc(Cl)c(-c2nn3c(COc4ccccc4)nnc3s2)c1	-15.7%	2.7	-4.6%	-22.9%	1.2%	-0.2%
COc1ccc2nc(NC(=O)c3cccc(N4C(=O)CCC4=O)c3)sc2c1	·	-0.6	?	-26.1%	-2.4%	3.4%
CCN(CC)CCCN(Cc1cc2cc3c(cc2[nH]c1=O)OCO3)C(=O)Nc1ccccc1OC	5.0%	-0.5	3.9%	-8.7%	31.6µM*	-1.6%
Cc1ccc2c(c1)C/C(=C/c1ccc(N(C)C)cc1)C2=O	·	·	·	·	-0.2%	·
COc1ccc(-c2nc(C#N)c(NCc3cccnc3)o2)cc1OC	1.0%	-2.9	-7.8%	-25.4%[7.66 µM]	28.2µM*	-0.1%
CC(C(=O)NCc1ccccc1)N1C(=O)C2CC=C(Cl)CC2C1=O (stereo not given)	3.3%	-1.0	?	-0.3%	28.2µM*	1.6%
CCc1c(C)[nH]c2nc3ccccc3n2c1=O	3.6%	-0.1	2.0%	-6.4%	28.2µM*	1.6%
O=C(Cc1cccs1)Nc1nnc(-c2ccncc2)s1	14.9%	-1.1	13.4%	-7.7%	28.2µM*	-2.3%
O=C(NCCNCCO)C1(C(F)(F)F)CC(CCc2ccccc2)CCCO1 (stereo not given)	·	·	2.9%	·	·	·
CN(C)c1ccc(/C=C/c2ccnc3ccc([N+](=O)[O-])cc23)cc1	·	·	·	·	1.0%	·
COc1ccc2cc3cc(C(=O)NCC4COc5ccccc5O4)oc3nc2c1 (stereo not given)	-0.4%	-1.5	5.7%	30.8%	35.5µM*	-0.8%
COc1ccc(OC)c(NC(=O)C2(C)CCN2Cc2cccc(OC)c2F)c1 (stereo not given)	·	-0.8	·	·	-0.7%	·
CS(=O)(=O)c1ccccc1C(=O)Nc1ccc(-c2nc3ccccc3[nH]2)cc1	2.2%[0.46 µM]	1.5	0.1%	3.7%	-8.4%	2.7%
COC(=O)CS(=O)(=O)c1nc2ccccc2nc1N1CCCCC1	·	·	8.3%	·	-0.8%	·
CCCCc1cc(=O)oc2c(C)c(OCC(=O)N3CCCC3)ccc12	-0.4%	-1.7	-2.4%	-4.4%	12.6µM*	-0.1%
COc1cc(N(C)C)ccc1/C=C/c1ccnc2ccccc12	·	·	·	·	-2.2%	·
COc1cccc(N(CC(=O)NCCN2CCOCC2)S(=O)(=O)c2ccccc2)c1	·	-2.5	-0.9%	28.9%	17.8µM*	2.3%
CCc1ccc(NC(=O)c2cnn3c(C)cc(C)nc23)cc1	·	·	-3.5%	·	·	·
C(=N\NC1=Nc2cccc3cccc1c23)/c1ccccc1	-5.1%	267.9*	?	-4.2%	-2.0%	12.2%
SMILES	PKM2 act	IL-2 act	Pin1 inhibitor	Integrin act MD	ClpP mod	USP2a block
COc1ccc(-c2cc(C(F)(F)F)nc(NCCc3ccccc3)n2)cc1OC	·	·	-0.9%	·	-22.3%	·
CCCC(=O)OCCNC(=O)c1cc2ccccc2oc1=O	1.5%	1.2	5.4%	8.5%	17.8µM*	0.2%
C[C@H]1Cc2c(-c3ccccc3)nc3c(c2CO1)CN(C(=O)c1ccco1)CC3	-4.3%[11.5 µM]	·	·	·	·	·
COc1ccc(-n2cc(C(=O)NCCc3cc(OC)ccc3OC)c3ccccc3c2=O)cc1	·	·	-8.2%	·	-4.7%	·
CCNc1nc(C#N)nc(N2CCOCC2)n1	·	·	6.3%	·	-2.8%	·
Nc1ccccc1C(=O)Nc1cccc(C(=O)O)c1	-18.2%	2.9	6.0%	22.8%	?	0.5%
Cc1cc(C)c2cc(C#N)c(N3CCCN(C(=S)NCCCN(C)C)CC3)nc2c1	·	-0.6	2.4%	-66.6%	·	-0.9%
COc1ccc(-c2cc(C(F)(F)F)nc(NCCc3ccccc3)n2)cc1	·	·	-5.2%	·	4.1%	·
Cc1ccc(NC(=O)COC(=O)c2ccco2)cc1	1.7%	-0.1	-3.4%	32.1%	-2.0%	2.2%
COc1cccc(C2c3c(ncn(-c4cccc(C#N)c4)c3=N)Oc3ccc4ccccc4c32)c1 (stereo not given)	·	·	19.4%	·	·	·
Cc1ccc(CN(Cc2cc3cc(C)ccc3[nH]c2=O)Cc2nnnn2Cc2ccccc2)cc1	·	·	1.4%	·	?	·
COc1ccc(-c2cc3ccccc3oc2=O)cc1NC(=O)c1ccc(Br)o1	27.3%	-0.4	?	6.0%	-27.6%	2.0%
COc1ccc(S(=O)(=O)N(C)CC(=O)NCCN2CCOCC2)cc1	·	-0.5	0.5%	?	·	0.5%
CCCCc1nc(NCC2CCCO2)c(C#N)c2c1COC(C)(C)C2 (stereo not given)	-18.4%	-1.7	-5.9%	31.7%	7.94µM*	-1.8%
CCc1c2c(nc3ccc4c(c13)OCCO4)-c1nc3ccccc3c(=O)n1C2	·	·	-4.2%	·	·	·
Cc1ccc(NS(=O)(=O)c2ccc3c(c2)CC(=O)N3)cc1C	14.1µM*	1.0	-1.0%	0.2%	5.2%	0.6%
COCCCn1c2nc3ccccc3nc2c2c(=O)n(CC3CCCO3)cnc21 (stereo not given)	-7.2%	-1.4	3.4%	3.6%	12.6µM*	2.1%
O=C(O)c1c2c(nc3ccccc13)CCCC2	·	·	·	·	-2.5%	·
CCCCOn1c(C)c(C(=O)OCC)c2c3nonc3ccc21	·	0.5	?	-25.3%	17.8µM*	·
COc1cc(OC)c(OC)cc1/C=N/NC(=S)NCCN1CCOCC1	1.0%	-0.2	1.7%	-5.5%	·	2.5%
O=C(Nc1ccc(-c2nc3ccccc3[nH]2)cc1)c1ccccc1NS(=O)(=O)c1ccc(F)cc1	7.2%	0.3	19.1%	23.6%	35.5µM*	-1.8%
